# Laboratory results reported in PubChem BioAssay (NCATS).
# Results filed as inconclusive are left out. A number with no mark means an inactive call. Calls follow the shape of the dose curve; as a rule, active = well fitted inhibition curve with a large enough effect; inconclusive = small, poorly fitted or top-dose-only effect; inactive = flat fitted curve, though single readings scatter.
# Target: DNA repair nuclease/redox regulator APEX1 (Homo sapiens) (UniProt P27695)
# Test: qHTS Validation Assay for Inhibitors of the Human Apurinic/apyrimidinic Endonuclease 1 (APE1) (AID 1705;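 also: TAMRA fluorescence gain over two minutes as APE1 cuts a quenched THF abasic duplex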)
# Details: purified APE1 endonuclease activity, fluorescence, titration; series mostly up to 57.1 µM; activity change, negative = inhibition: at the top concentration
# Description: Assay Provider: David M. Wilson, III, National Institute on Aging, NIH
# Screening Center PI: Austin, C.P.
# Screening Center: NIH Chemical Genomics Center [NCGC]
# The apurinic/apyrimidinic endonuclease APE1 is the primary mammalian enzyme responsible for the removal of abasic (or AP) sites in DNA and functions centrally in the base excision DNA repair (BER) pathway. […] Thus, targeting APE1 could improve the efficacy of current treatment paradigms by promoting selective sensitization or protection of diseased and normal cells, respectively.
# Inhibition of APE1 activity was screened by utilizing double-stranded short substrate containing tetrahydrofuran (THF) abasic site labeled with rhodamine-type fluorophore (TAMRA) at the 5'-end and with non-fluorescent Black Hole Quencher-2 (BHQ-2) at the opposing 3'-end. An increase in the fluorescence intensity due to incision of the abasic site by APE1 was used to measure the enzyme activity.
# 1. Substrate: 50 nM final concentration of TAMRA/BHQ-2 substrate dispensed throughout the plate.
# 2. Enzyme: […] nM APE1 final concentration in columns 1, 2, 5-48. Column 1 is neutral (100% activity)
# 3. Control: Pintool transfer of control inhibitor NSC-13755 to column 2 of all assay plates. Two-fold, 16 pt dilution in duplicate to produce final concentrations in the […] uM - […] nM range.
# 3. Buffer columns in columns 3 and 4 were used as negative control (no enzyme).
# Three uL of enzyme were dispensed to 1536-well Greiner black solid bottom plates. Compounds (23 nL) were transferred via Kalypsys pintool. The plates were incubated for 15 min at room temperature, and then 1 uL of substrate solution was added to start the reaction. The plates were immediately transferred into ViewLux High-throughput CCD imager (Perkin-Elmer) in order to measure the reaction progress in kinetic mode (three reads every 60 seconds) using 525 nm excitation and 598 nm emission fluorescence protocol. The fluorescence intensity difference between the third and the first time points was used to compute reaction progress.
# % is scaled to controls: 0 for no effect and ±100 for the full control effect.
# DNA repair nuclease/redox regulator APEX1 (Homo sapiens), sequence (P27695 whole entry, looked up): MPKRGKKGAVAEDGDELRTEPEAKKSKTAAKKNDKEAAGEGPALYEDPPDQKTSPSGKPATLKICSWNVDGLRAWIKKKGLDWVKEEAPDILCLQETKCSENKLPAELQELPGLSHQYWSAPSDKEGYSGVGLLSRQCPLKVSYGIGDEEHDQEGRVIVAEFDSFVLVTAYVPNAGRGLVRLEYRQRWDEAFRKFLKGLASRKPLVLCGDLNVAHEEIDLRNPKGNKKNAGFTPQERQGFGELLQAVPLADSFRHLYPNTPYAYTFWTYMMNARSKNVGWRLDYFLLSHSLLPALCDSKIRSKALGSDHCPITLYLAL
row,Structure (SMILES),"activity change, negative = inhibition [%]"
1,O=C(c1cc(O)c(O)c([N+](=O)[O-])c1)c1ccccc1F,13.3
2,CC(C)NCC(O)COc1cccc2ccccc12 (stereo not given),-0.884
3,CN[C@H](CC(C)C)C(=O)N[C@H]1C(=O)N[C@@H](CC(N)=O)C(=O)N[C@H]2C(=O)N[C@H]3C(=O)N[C@H](C(=O)N[C@H](C(=O)O)c4cc(O)cc(O)c4-c4cc3ccc4O)[C@H](O)c3ccc(c(Cl)c3)Oc3cc2cc(c3O[C@@H]2O[C@H](CO)[C@@H](O)[C@H](O)[C@H]2O[C@H]2C[C@](C)(N)[C@H](O)[C@H](C)O2)Oc2ccc(cc2Cl)[C@H]1O,1.63
4,C[C@@H](NC(=O)/C(C#N)=C/c1ccc(O)c(O)c1)c1ccccc1,-22.3
5,Clc1ccc(N2CCN(Cc3c[nH]c4ncccc34)CC2)cc1,-5.2
6,N.N.O=C(O)C1(C(=O)O)CCC1.[Pt],-21.1
7,CCCN(CC1CC1)c1nc(C)nc(Nc2c(Cl)cc(Cl)cc2Cl)c1Cl,-3.98
8,COc1cc2nc(N3CCN(C(=O)OCc4ccccc4)C(C(=O)NC(C)(C)C)C3)nc(N)c2cc1OC (stereo not given),-3.56
9,NCCSSCCN,-4.08
10,C#CCN1C(C)=C(C(=O)OC)C(c2cccc([N+](=O)[O-])c2)C(C(=O)OCC)=C1C (stereo not given),-13.1
11,Brc1c(Br)c(Br)c2n[nH]nc2c1Br,5.8
12,O=C(O)[C@@H]1C[C@H](C(=O)O)N1,-7.5
13,CC(C)Cc1ccc([C@H](C)C(=O)O)cc1,-3.78
14,Fc1ccc(C(OCCCc2cnc[nH]2)c2ccc(F)cc2)cc1,2.73
15,COc1cc2c(CCNC(C)=O)c[nH]c2cc1Cl,1.02
16,NCCCCC(=O)O,-2.37
17,CCCCCCCCCCCCCCCC(=O)NCC(COP(=O)([O-])OCC[N+](C)(C)C)OCC (stereo not given),-5.36
18,COc1ccccc1CNCCCCCCNCCCCCCCCNCCCCCCNCc1ccccc1OC,2.95
19,O=C(O)CCCC[C@@H]1CCSS1,-6.24
20,O=c1[nH]c2ccccc2n1CCCN1CCN(C(c2ccccc2)c2ccccc2)CC1,-0.218

row,Structure (SMILES),"activity change, negative = inhibition [%]"
1,c1ccc(-c2ccccn2)nc1,-4.85
2,S=C(S)OC1CC2CC1C1CCCC21 (stereo not given),-10
3,O=C(O)CC[C@@H](C(=O)O)N1C(=O)c2ccccc2C1=O,7.89
4,O=c1[nH]c2cc([N+](=O)[O-])c([N+](=O)[O-])cc2[nH]c1=O,3.58
5,O=C(O)[C@@H]1C[C@@H](C(=O)O)N1,-4.61
6,O=C(/C=C/c1ccc(O)cc1)c1ccc(O)cc1O,-7.98
7,CN(C)CCC(c1ccc(Cl)cc1)c1ccccn1 (stereo not given),-11.3
8,O=C(Nc1ccccc1)c1cc([N+](=O)[O-])ccc1Cl,4.75
9,O=S(=O)(c1cccc2c(I)cccc12)N1CCCNCC1,-0.844
10,CC1(C)CCC=[N+]1[O-],-8.66
11,O=C1O/C(=C/Br)CCC1c1cccc2ccccc12 (stereo not given),-16.1
12,C=CC(N)CCC(=O)O (stereo not given),-2.85
13,O=c1[nH]c2cc(Cl)c(Cl)cc2[nH]c1=O,-7.17
14,CN1[C@@H](CC(=O)c2ccccc2)CCC[C@H]1C[C@H](O)c1ccccc1,4.49
15,COc1cc(OC)c(/C=C2/C(=O)Nc3ccccc32)c(OC)c1,-4.35
16,COc1cccc(OC)c1OCCNCC1COc2ccccc2O1 (stereo not given),5.45
17,CC(C)(C)NCC(O)COc1nsnc1N1CCOCC1 (stereo not given),1.63
18,NC(CCCP(=O)(O)O)C(=O)O (stereo not given),0.0888
19,Oc1cc2c(cc1O)CN(C(=S)NCCc1ccc(Cl)cc1)CCC2,-15.1
20,CN1CCc2cccc3c2C1Cc1ccc(O)c(O)c1-3 (stereo not given),9.81
